Here are results for five molecules from PubChem BioAssay AID1822 (The Scripps Research Institute Molecular Screening Center, 2009).

In all, about 290,000 compounds went through this assay and about 3,500 (1.2%) were called active. For the sample, actives were picked, then their nearest neighbours and some compounds at random. Values without a mark were called inactive.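 How the source made its calls: active means inhibition above the campaign mean inhibition over all tested compounds plus 3 SD (cut at about 28% in these data); inactive means the rest.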

This experiment deals with M18 aspartyl aminopeptidase (Plasmodium falciparum 3D7). Description: PfM18AAP inhibitors, malaria aminopeptidase, primary screen, biochemical, QFRET, recombinant enzyme (AID 1822).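 Further: 0% = plate median of test compound wells and 100% = 2 mM ZnCl2.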 The conditions noted are these: H-Glu-NHMec fluorogenic cleavage, at 7.35 µM, active compounds read high.
With `COc1cccc(N2C(=O)NC(=O)/C(=C\c3cn(C)c4ccccc34)C2=O)c1`, the inhibition was 31.5% (active). Turning to `Cc1cccc(NC(=O)N2CC3CC(C2)c2cccc(=O)n2C3)c1` (stereo not given), the inhibition is -2.4%.

Turning to `COc1cccc(N2C(=O)NC(=O)/C(=C\c3ccc([N+](=O)[O-])s3)C2=O)c1`, the inhibition was 9.11%. For `CCOc1ccc(-c2cc(C)[n+](CCN(CC)CC)c(-c3ccc(OCC)cc3)c2)cc1`, the inhibition is -4.54%. Consider `Cc1cccc(N2C(=O)NC(=O)/C(=C\c3cnn(-c4ccccc4)c3)C2=O)c1`, for which the inhibition is -3.93%.

A word on the inhibition: it is the change of the read-out against control, counted positive when it falls.
